Test results reported in paper PMC7819943, “Rice protein-binding microarrays: a tool to detect cis-acting elements near promoter regions in rice”.
Over roughly 39,000 sequences, “fluorescence intensity (a.u.)” has its median near 4,300; the highest 2% begin near 39,000. The sample holds the highest values, similar sequences and a random draw of the others, so the mix is not that of the screen.

Biological target: T1, OsSMF1 (Oryza sativa, UniProt Q6ZLB0 1-436)
T1 sequence: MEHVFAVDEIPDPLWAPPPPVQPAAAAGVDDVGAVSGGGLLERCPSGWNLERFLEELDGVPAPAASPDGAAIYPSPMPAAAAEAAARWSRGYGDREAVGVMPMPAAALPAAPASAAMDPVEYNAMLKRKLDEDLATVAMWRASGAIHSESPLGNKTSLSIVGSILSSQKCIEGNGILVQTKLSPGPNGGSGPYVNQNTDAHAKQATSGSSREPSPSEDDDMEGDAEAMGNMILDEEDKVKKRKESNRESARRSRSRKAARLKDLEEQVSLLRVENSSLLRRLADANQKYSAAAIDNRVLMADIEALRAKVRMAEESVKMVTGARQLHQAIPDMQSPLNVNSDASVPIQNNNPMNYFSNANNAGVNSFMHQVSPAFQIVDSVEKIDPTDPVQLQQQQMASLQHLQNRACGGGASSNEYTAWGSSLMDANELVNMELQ
Assay: protein-binding microarray (RPBM); PBS, 2% BSA, 51.3 ng/ul salmon testes DNA, 50 uM zinc acetate, 200 nM TF, 25 C, 1 h; high values mean tight binding
Conditions: protein: recombinant; tags: N-terminal polyhistidine and DsRed monomer fusion (pET32a); chain copies: 2; label: CyDye5-dUTP incorporated in the synthesized complementary strand; 3' TTTTT single-stranded linker to array surface; dsDNA, one strand shown
Outline: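 Ni–NTA purification followed expression in E. coli BL21-CodonPlus of transcription factors fused N-terminally to a polyhistidine tag and DsRed. At 200 nM in PBS with 2% BSA, salmon testes DNA and 50 µM zinc acetate, the protein was incubated for 1 h at 25 °C with a custom Agilent array that had been primer-extended with Cy5-dUTP and blocked with 2% BSA. After washing, the array was read on an Axon 4000B scanner. The binding signal is per-feature fluorescence intensity in arbitrary units.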

| Sequence | binding signal |
| --- | --- |
| GTTGACCGTCTACGTGGCATTCCACGTAGGCAGCTCATTTCGGAGTCACCTAGTGCAG | 16600 fluorescence intensity (a.u.) |
| CACATCGTTGCCAATGTTGCCACGTACCAAGGTCATATGGCGGAGTCACCTAGTGCAG | 9400 fluorescence intensity (a.u.) |
| ATTTGGGCGGCAAGCTGACGTGGCACACGGCGTCATGACTCGGAGTCACCTAGTGCAG | 18100 fluorescence intensity (a.u.) |
| GGTGATTGCATTTGCTGATGTCAGGTATGCCTATTATATTCGGAGTCACCTAGTGCAG | 14700 fluorescence intensity (a.u.) |
| AAATTTGATCCTCGCACACCAGCTCAGCTACAGATGACATCGGAGTCACCTAGTGCAG | 4230 fluorescence intensity (a.u.) |
| GCATTATATTAGTAGGTCGTGTATTATATTAGTAGGTACTCGGAGTCACCTAGTGCAG | 4260 fluorescence intensity (a.u.) |
| CTACACACGAGACGTGCAAACCTGCAGATTTTGTTACTTGCGGAGTCACCTAGTGCAG | 4830 fluorescence intensity (a.u.) |
| ATCAAAATAGATTAAAGTTTAGTTTTAACGAAACTAGTTTCGGAGTCACCTAGTGCAG | 3180 fluorescence intensity (a.u.) |
| ACCTCTTGCTGCTGCTCATTCTGATGTCATTCAAAGAGATCGGAGTCACCTAGTGCAG | 4480 fluorescence intensity (a.u.) |
| CCATGTTCCCAACCCCTCTCCCTCATTTTCCACGCGTATGCGGAGTCACCTAGTGCAG | 3650 fluorescence intensity (a.u.) |
| AATCAAACTTTCAATTTTAGCGTGAACTAAACACACCCTTCGGAGTCACCTAGTGCAG | 3680 fluorescence intensity (a.u.) |
| ATGATGATGATCCTGATCCTGATCTTCCTCCTCGATCGACCGGAGTCACCTAGTGCAG | 42700 fluorescence intensity (a.u.) |
| TGCGATTTTAGACGATTATCGTGCGATTATCACGGTTATCCGGAGTCACCTAGTGCAG | 3360 fluorescence intensity (a.u.) |
| TCCCACATTAAATTTACTCATTAGTTGTTAGGAATCGACACGGAGTCACCTAGTGCAG | 20600 fluorescence intensity (a.u.) |
| AAATGTAGTTGTAAAATCCACAAAATAGTCTAGTCAGAAGCGGAGTCACCTAGTGCAG | 3340 fluorescence intensity (a.u.) |
| GATCTAGCCGACTCGATCCCGCCGATGACGATTCCATCCCCGGAGTCACCTAGTGCAG | 39300 fluorescence intensity (a.u.) |
| GCCCGGAAGCTAGCGCCTCGTCGACTTGGGCGGCGGCTGACGGAGTCACCTAGTGCAG | 18000 fluorescence intensity (a.u.) |
| CTTGGATCCAACGGCCACGGCTCTCTCATCGCCGCGCCCCCGGAGTCACCTAGTGCAG | 46100 fluorescence intensity (a.u.) |
| CAAATACTAAATGATTTCAAATGAAAACGTCATCAACAACCGGAGTCACCTAGTGCAG | 3560 fluorescence intensity (a.u.) |
| TAACTTCTTGCAGAAATGCCTCGTCATCGGTGACGCCGTTCGGAGTCACCTAGTGCAG | 4870 fluorescence intensity (a.u.) |
| ATGTTTGTGAAGTGACATATCACATATTGATCTATCATACCGGAGTCACCTAGTGCAG | 5200 fluorescence intensity (a.u.) |
| CTCGACATTGCTGGCAATGCCTGGGAGATTGCTTGCCATGCGGAGTCACCTAGTGCAG | 3180 fluorescence intensity (a.u.) |

| Sequence | binding signal |
| --- | --- |
| GTGGCCACTTGCATCAGCCGGCCATGAGTGGAGGGGTAAGCGGAGTCACCTAGTGCAG | 49700 fluorescence intensity (a.u.) |
| TGAACATGCCCATTGTTACTCATTCCTAATACTATAGGAACGGAGTCACCTAGTGCAG | 42200 fluorescence intensity (a.u.) |
| CTCATAGTCATAGTTACTGATTTGTTTGCTCATAGTCATACGGAGTCACCTAGTGCAG | 22700 fluorescence intensity (a.u.) |
| ATTACATACTAATTACATATGTAAGTGAGGTGTAACTACTCGGAGTCACCTAGTGCAG | 4160 fluorescence intensity (a.u.) |
| GGCTTAAGTCAAGCTAATTTTAGATATTTATTATTTTGTGCGGAGTCACCTAGTGCAG | 3900 fluorescence intensity (a.u.) |
| CCCTTCCGGCTTCCACGCGTCGGGAACCGAAGTCCAAACCCGGAGTCACCTAGTGCAG | 3360 fluorescence intensity (a.u.) |
| ATGAAGGATGCTTAAAAGTCTATTTTGCCTCGGCAAAATACGGAGTCACCTAGTGCAG | 28700 fluorescence intensity (a.u.) |
| GCAGCTGAAGTGGACCTGTCAGCAAGTAAAGCCAAGAGGCCGGAGTCACCTAGTGCAG | 3470 fluorescence intensity (a.u.) |
| AGTTGACGTGGCATACTGACACGTGGGCCCCATGTGGGTTCGGAGTCACCTAGTGCAG | 24900 fluorescence intensity (a.u.) |
| ATGGAGCCTGACGTGGCAGCATGTAGCTGGTCCACGTCACCGGAGTCACCTAGTGCAG | 27400 fluorescence intensity (a.u.) |
| ACCTTGAGTTTGAGTGCGATTCCTCCCTTCTTTCGGTCACCGGAGTCACCTAGTGCAG | 21100 fluorescence intensity (a.u.) |
| CACGGCCTCACCTCCCAGCCCGCGAGCACCGGCGGACGGACGGAGTCACCTAGTGCAG | 42400 fluorescence intensity (a.u.) |
| AACAAATATCGTTCCTCGGTGTCGTCATCGTGTTTGGATCCGGAGTCACCTAGTGCAG | 6670 fluorescence intensity (a.u.) |
| CACCCGTGCGTAATCATGACGCCGGGGTGACGTCACCATCCGGAGTCACCTAGTGCAG | 30200 fluorescence intensity (a.u.) |
| ACTGGCTTCAATTTATCTATAGCTAATCTAATAGCTAATTCGGAGTCACCTAGTGCAG | 33900 fluorescence intensity (a.u.) |
| ACGAAACCGCACAAAAGCCGGTGAATTTTCCCGTAATTTGCGGAGTCACCTAGTGCAG | 8780 fluorescence intensity (a.u.) |
| TCTGCTGATGATCTCTCTCTCTCTCTGTTTCAAAGCTGATCGGAGTCACCTAGTGCAG | 44700 fluorescence intensity (a.u.) |
| TACTTTATTTTGATTTTCGTGGGAGGTGACGTGGGCGCTTCGGAGTCACCTAGTGCAG | 19300 fluorescence intensity (a.u.) |
| TAACATCATGTCTAGTTTGTTACCCTATCAAGACTAAAACCGGAGTCACCTAGTGCAG | 42600 fluorescence intensity (a.u.) |
| TCCGTATGAAATAGTGTCTCCGTCAGATTGGGGAAGCGGGCGGAGTCACCTAGTGCAG | 3200 fluorescence intensity (a.u.) |
| AGAAAAGGAGGAAAAGAATTTCCCTGGGATTTAAAATATTCGGAGTCACCTAGTGCAG | 26300 fluorescence intensity (a.u.) |
